Measurements from PubChem BioAssay (Tox21).
Inconclusive results are not listed. Active and inactive are the calls of the source. Unless noted, calls follow the shape of the dose curve; as a rule, active = well fitted curve in the direction sought with a large enough effect in the repeat runs; inconclusive = weak or mixed curves; inactive = no such curve, though single readings can be large; an effect the other way counts as inactive or inconclusive.

Key:
[1] = qHTS assay to identify small molecule HDAC inhibitors - cell viability counter screen (AID 1259365); also: series mostly up to about 92 µM; nearly all actives have a fitted effect of over 50% in size
Method in brief: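 HCT-116 (wild type), 1,500 cells/well, overnight 37C/5% CO2; compound in DMSO 2hr; CellTiter-Glo 30min RT; luminescence read.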

[2] = qHTS assay to identify small molecule agonists of the sonic hedgehog signaling (Shh) pathway - cell viability counter screen (AID 1259366); also: nearly all actives have a fitted effect of over 50% in size
Method in brief: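 CellTiter-Fluor fluorescence read-out, 1 hr at 37C, added after 23hr compound exposure. Cells: 3T3 Gli1-Luc, an NIH/3T3 clone with stably integrated Gli1-Luc reporter, plated 4hr before compound.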

[3] = qHTS assay to identify small molecule antagonists of the sonic hedgehog signaling (Shh) pathway - cell viability counter screen (AID 1259367); also: nearly all actives have a fitted effect of over 55% in size
Method in brief: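 After a 4 hr settling period, 3T3 Gli1-Luc cells were treated with DMSO-dissolved chemicals and conditioned medium, kept 24 hr at 37C in 5% CO2, and assayed for viability by CellTiter-Fluor fluorescence following 1 hr reagent incubation.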

[4] = qHTS assay to identify small molecule agonists of the sonic hedgehog signaling (Shh) pathway (AID 1259368; calls by dose curve;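 also: NIH/3T3-derived 3T3Gli1-Luc cells carrying a stable Gli1-driven firefly luciferase reporter; series mostly up to about 92 µM; nearly all actives have a fitted effect of over 15% in size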)
Method in brief: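 NIH/3T3-derived 3T3Gli1-Luc cells with stably integrated Gli1-driven firefly luciferase, 2,000 cells/well, compounds added after 4 hr. Incubated 24 hr at 37C, 5% CO2; luminescence read after 30 min with luciferase reagent at room temperature.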

[5] = qHTS assay to identify small molecule antagonists of the sonic hedgehog signaling (Shh) pathway (AID 1259369; calls by dose curve; also: nearly all actives have a fitted effect of over 45% in size)
Method in brief: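 NIH/3T3-derived Gli1-Luc reporter cells plated 4 h, dosed with compound, then stimulated with conditioned medium for 24 h at 37 C. Firefly luciferase luminescence read after 30 min with detection reagent at room temperature.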

[6] = target: Estrogen receptor beta (Homo sapiens) (UniProt Q92731); test: qHTS assay to identify small molecule agonists of the estrogen receptor beta (ER-beta) signaling pathway (AID 1259377; active = well fitted activation curve with a large enough effect in the signal ratio in the repeat runs, not every such curve was filed as active; the % refers to the signal ratio)
Method in brief: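 Beta-lactamase reporter readout: fluorescence of LiveBLAzer B/G FRET substrate after 2 h at room temperature, following 16 h compound treatment of ER-beta-UAS-bla HEK293T cells at 37C in 2% charcoal-stripped FBS medium.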

[7] = target: Estrogen receptor beta (Homo sapiens) (UniProt Q92731); test: qHTS assay to identify small molecule antagonists of the estrogen receptor beta (ER-beta) signaling pathway (AID 1259378; active = well fitted inhibition curve with a large enough effect in the signal ratio in the repeat runs, not every such curve was filed as active; the % refers to the signal ratio)
Method in brief: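 ER-beta-UAS-bla HEK293T (GripTite) cells in 2% charcoal-stripped FBS medium were preincubated 6 hr at 37C, dosed with compound, then stimulated with 1 nM E2 (final) for 16 hr; beta-lactamase reporter read by B/G FRET fluorescence after 2 hr substrate loading.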

[8] = qHTS assay to identify small molecule agonists of the androgen receptor (AR) signaling pathway in the presence of an antagonist - cell viability counter screen (AID 1259379);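 also: MDA-kb2 human breast cancer cells carrying an MMTV luciferase reporter; series mostly up to about 92 µM; nearly all actives have a fitted effect of over 25% in size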
Method in brief: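 MDA-kb2 cells (MMTV-luciferase, AR/GR), 3,000/well, 5 h attachment, then 3.0 µM nilutamide (final) and compounds at 15 concentrations. Viability by CellTiter-Fluor fluorescence after 16 h at 37 °C, 0% CO2, in the reporter wells.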

[9] = target: Estrogen receptor (Homo sapiens) (UniProt P03372); test: qHTS assay to identify small molecule agonists of the estrogen receptor alpha (ER-alpha) signaling pathway in the presence of an antagonist (AID 1259383; calls by dose curve; also: top concentration of the series differs between compounds; nearly all actives have a fitted effect of over 15% in size)
Method in brief: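 VM7Luc4E2 cells express endogenous full-length ER-alpha with an ERE-luciferase reporter and were hormone-deprived for 5 days. Compounds at 15 concentrations were added with 10.0nM ICI-182,780 for 22hr at 37C. Luminescence was read with ONE-Glo.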

[10] = qHTS assay to identify small molecule agonists or antagonists of the thyroid stimulating hormone receptor (TSHR) signaling pathway - wild type cell line counter screen (AID 1259384; calls by dose curve)
Method in brief: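 Wild-type HEK293 cells were plated 18 h at 37 C/5% CO2, pin-dosed with compound plus Ro20-1724 medium, held 30 min at room temperature, then given cAMP-d2 and anti-cAMP-cryptate; fluorescence was read after 1 h. Fifteen concentrations, triplicate.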

[11] = target: Thyrotropin receptor (Homo sapiens) (UniProt P16473); test: qHTS assay to identify small molecule antagonists of the thyroid stimulating hormone receptor (TSHR) signaling pathway (AID 1259385; calls by dose curve; also: nearly all actives have a fitted effect of over 20% in size)
Method in brief: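 TSHR-HEK293 cells were plated and held 18 h at 37C/5% CO2, then given compound plus Ro20-1724 and stimulated with TSH at 1.5 ng/mL final. After 30 min at room temperature, cAMP was detected with cAMP-d2/anti-cAMP-cryptate (1 h) by fluorescence.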

[12] = qHTS assay to identify small molecule agonists of the estrogen receptor alpha (ER-alpha) signaling pathway in the presence of an antagonist - cell viability counter screen (AID 1259386);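 also: series mostly up to about 92 µM; cells exposed to compounds for 22 h at 37 °C before the viability read; nearly all actives have a fitted effect of over 30% in size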
Method in brief: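 Cell viability in VM7Luc4E2 cells (endogenous full-length ER-alpha) measured by CellTiter-Fluor fluorescence in the same wells as the luciferase screen. Cells pre-cultured 5 days in charcoal-stripped serum, then treated 22 h with compounds at 15 concentrations plus 10.0nM ICI-182,780.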

[13] = target: Progesterone receptor (Homo sapiens) (UniProt P06401); test: qHTS assay to identify small molecule antagonists of the progesterone receptor (PR) signaling pathway (AID 1346795; active = well fitted inhibition curve with a large enough effect in the signal ratio in the repeat runs, not every such curve was filed as active; the % refers to the signal ratio)
Method in brief: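 Beta-lactamase reporter, HEK293T PR-UAS-bla line; 2% charcoal-stripped FBS; 6 hr pre-incubation, 37C/5% CO2. Compound + R5020 1 nM final, 16 hr. LiveBLAzer B/G FRET substrate, 2 hr RT; fluorescence intensity read.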

[14] = qHTS assay to identify small molecule antagonists of the progesterone receptor (PR) signaling pathway - cell viability counter screen (AID 1346798); also: nearly all actives have a fitted effect of over 50% in size; also: potency is read from the fitted curve at half-maximal effect; as to activity change, negative = cytotoxicity: series mostly up to about 92 µM
Method in brief: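 Luminescence readout (CellTiter-Glo, 30 min, RT) of viability in PR-UAS-bla HEK293T cells exposed to compound and R5020 agonist for 16 hr at 37C, 5% CO2; run in the same wells as the beta-lactamase reporter read.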

[15] = qHTS assay to identify small molecule agonists of the progesterone receptor (PR) signaling pathway - cell viability counter screen (AID 1346799; calls by dose curve; also: nearly all actives have a fitted effect of over 45% in size)
Method in brief: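 HEK293T PR-UAS-bla, 3,000 cells/well, 2% charcoal-stripped FBS; 6 h settle, compound 16 h at 37C/5% CO2; LiveBLAzer 2 h RT, then CellTiter-Glo 30 min RT, luminescence read.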

[16] = qHTS assay to identify small molecule antagonists of the TGF-beta/Smad signaling pathway - cell viability counter screen (AID 1346824); also: nearly all actives have a fitted effect of over 50% in size
Method in brief: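 SBE-bla HEK 293T cells were plated overnight at 37 C, then given compounds in DMSO plus TGF-beta1 (added as 0.25 ng/mL solution) for 5 hr. After the bla read, CellTiter-Glo was added to the same wells and luminescence read after 30 min at room temperature.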

[17] = qHTS assay to identify small molecule HDAC inhibitors (AID 1259364); also: top concentration of the series differs between compounds; nearly all actives have a fitted effect of over 45% in size
Method in brief: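 Wild-type HCT-116 cells, plated overnight at 37 C, exposed to compounds 2 hr at 37 C; luminogenic HDAC-Glo substrate then added 30 min at room temperature. Luminescence reports relative endogenous class I/II HDAC activity.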

[18] = qHTS assay to identify small molecule agonists of the estrogen receptor beta (ER-beta) signaling pathway - cell viability counter screen (AID 1259380); also: nearly all actives have a fitted effect of over 30% in size
Method in brief: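 ER-beta-UAS-bla HEK293T cells in medium with 2% charcoal-stripped FBS, pre-incubated 6 hr, then treated 16 hr at 37C. Cytotoxicity read in the same wells by CellTiter-Glo luminescence after 30 min at room temperature.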

[19] = target: Progesterone receptor (Homo sapiens) (UniProt P06401); test: qHTS assay to identify small molecule agonists of the progesterone receptor (PR) signaling pathway (AID 1346784; calls by dose curve; also: nearly all actives have a fitted effect of over 30% in size)
Method in brief: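 HEK 293T PR-UAS-bla reporter cells, 2% charcoal-stripped FBS; 6 hr settle at 37C/5% CO2, compound (DMSO) 16 hr, LiveBLAzer B/G FRET substrate 2 hr RT, fluorescence intensity read.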

[20] = qHTS assay to identify small molecule antagonists of the estrogen receptor beta (ER-beta) signaling pathway - cell viability counter screen (AID 1259382); also: series mostly up to about 92 µM; nearly all actives have a fitted effect of over 55% in size
Method in brief: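 ER-beta-UAS-bla HEK293T cells in 2% charcoal-stripped FBS medium, treated with compound plus 1 nM 17-beta-estradiol for 16 h at 37C. Viability read by CellTiter-Glo luminescence after 30 min at room temperature in the same wells.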
% is scaled to controls: 0 for no effect and ±100 for the full control effect.

Sequence of Estrogen receptor beta (Homo sapiens) (Q92731 whole entry, looked up): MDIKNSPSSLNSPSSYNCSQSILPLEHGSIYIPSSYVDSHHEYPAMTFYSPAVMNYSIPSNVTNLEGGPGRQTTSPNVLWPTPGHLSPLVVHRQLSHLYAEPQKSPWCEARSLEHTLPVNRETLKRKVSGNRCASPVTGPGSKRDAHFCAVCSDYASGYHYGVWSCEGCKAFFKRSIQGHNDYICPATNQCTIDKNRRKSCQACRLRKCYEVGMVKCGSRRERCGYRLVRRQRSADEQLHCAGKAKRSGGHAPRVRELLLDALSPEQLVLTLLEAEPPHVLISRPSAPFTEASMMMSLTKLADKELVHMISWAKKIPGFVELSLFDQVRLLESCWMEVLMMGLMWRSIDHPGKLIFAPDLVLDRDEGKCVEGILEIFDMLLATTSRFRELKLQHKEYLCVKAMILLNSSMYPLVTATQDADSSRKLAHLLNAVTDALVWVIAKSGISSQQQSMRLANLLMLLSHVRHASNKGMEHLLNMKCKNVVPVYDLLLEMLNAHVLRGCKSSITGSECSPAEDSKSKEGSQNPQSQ
Sequence of Progesterone receptor (Homo sapiens) (P06401 whole entry, looked up): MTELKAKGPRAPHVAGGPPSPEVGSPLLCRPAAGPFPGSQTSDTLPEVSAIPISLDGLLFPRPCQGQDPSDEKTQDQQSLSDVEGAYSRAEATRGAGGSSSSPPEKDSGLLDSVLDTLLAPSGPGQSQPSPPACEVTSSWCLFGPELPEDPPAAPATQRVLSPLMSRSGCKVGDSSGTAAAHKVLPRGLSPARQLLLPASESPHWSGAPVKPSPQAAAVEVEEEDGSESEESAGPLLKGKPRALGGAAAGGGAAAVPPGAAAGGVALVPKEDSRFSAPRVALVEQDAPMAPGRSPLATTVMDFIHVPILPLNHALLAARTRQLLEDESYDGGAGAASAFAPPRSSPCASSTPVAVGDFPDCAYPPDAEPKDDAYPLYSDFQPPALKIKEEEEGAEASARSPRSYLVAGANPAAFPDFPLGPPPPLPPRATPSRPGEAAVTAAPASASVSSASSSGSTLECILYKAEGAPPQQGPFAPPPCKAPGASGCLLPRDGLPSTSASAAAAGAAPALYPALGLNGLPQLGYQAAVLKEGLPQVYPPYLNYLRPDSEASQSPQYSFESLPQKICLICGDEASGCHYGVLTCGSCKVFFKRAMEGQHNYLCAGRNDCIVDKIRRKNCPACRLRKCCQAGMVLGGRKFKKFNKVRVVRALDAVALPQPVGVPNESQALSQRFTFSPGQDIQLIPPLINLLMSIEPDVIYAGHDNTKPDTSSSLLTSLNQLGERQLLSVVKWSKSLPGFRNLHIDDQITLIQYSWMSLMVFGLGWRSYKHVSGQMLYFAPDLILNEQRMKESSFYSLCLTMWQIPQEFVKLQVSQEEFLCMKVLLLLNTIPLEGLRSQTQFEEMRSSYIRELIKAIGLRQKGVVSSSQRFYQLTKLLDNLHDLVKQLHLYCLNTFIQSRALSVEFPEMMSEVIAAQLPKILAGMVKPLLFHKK
Sequence of Thyrotropin receptor (Homo sapiens) (P16473 whole entry, looked up): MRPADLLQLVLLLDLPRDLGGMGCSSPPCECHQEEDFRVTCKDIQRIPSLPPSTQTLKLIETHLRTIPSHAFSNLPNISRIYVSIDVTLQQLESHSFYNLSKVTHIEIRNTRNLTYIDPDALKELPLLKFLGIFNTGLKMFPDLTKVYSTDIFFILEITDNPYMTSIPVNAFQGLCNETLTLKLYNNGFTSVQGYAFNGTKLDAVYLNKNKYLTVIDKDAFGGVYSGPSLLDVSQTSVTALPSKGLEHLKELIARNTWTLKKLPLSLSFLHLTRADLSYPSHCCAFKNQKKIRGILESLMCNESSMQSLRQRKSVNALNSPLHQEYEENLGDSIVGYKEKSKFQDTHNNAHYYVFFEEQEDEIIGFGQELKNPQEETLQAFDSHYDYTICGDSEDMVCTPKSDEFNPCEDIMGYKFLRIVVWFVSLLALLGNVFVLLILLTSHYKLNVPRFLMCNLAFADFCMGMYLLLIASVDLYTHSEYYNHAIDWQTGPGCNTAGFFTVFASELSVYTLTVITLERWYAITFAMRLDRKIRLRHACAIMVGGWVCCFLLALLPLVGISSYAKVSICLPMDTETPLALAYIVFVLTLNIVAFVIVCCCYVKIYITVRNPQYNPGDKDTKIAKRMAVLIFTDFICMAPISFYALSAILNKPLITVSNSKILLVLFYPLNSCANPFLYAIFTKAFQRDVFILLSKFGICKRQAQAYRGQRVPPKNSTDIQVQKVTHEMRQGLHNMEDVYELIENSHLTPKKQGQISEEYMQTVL
Sequence of Estrogen receptor (Homo sapiens) (P03372 whole entry, looked up): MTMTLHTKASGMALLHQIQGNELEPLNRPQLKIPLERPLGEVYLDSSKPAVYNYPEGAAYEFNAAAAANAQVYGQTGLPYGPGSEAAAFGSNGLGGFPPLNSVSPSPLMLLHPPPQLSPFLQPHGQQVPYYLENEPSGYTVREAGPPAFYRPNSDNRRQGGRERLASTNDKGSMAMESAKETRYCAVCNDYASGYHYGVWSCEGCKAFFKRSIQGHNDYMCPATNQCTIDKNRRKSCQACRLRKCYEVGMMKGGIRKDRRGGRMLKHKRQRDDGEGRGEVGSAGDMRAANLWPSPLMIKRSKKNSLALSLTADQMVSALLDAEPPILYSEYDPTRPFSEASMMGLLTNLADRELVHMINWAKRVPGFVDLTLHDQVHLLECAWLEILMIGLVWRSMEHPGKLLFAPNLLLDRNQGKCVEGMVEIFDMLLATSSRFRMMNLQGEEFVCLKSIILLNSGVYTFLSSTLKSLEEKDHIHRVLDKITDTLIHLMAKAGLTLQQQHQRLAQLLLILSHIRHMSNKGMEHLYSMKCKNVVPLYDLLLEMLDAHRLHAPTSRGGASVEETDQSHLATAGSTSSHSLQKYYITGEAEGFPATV

O=C(/C=C/c1ccccc1)NCCO
inactive: outcome [1] | Potency [2] | Potency [3] | outcome [4] | Potency [5] | Potency [6] | outcome [7] | Potency [8] | outcome [9] | outcome [10] | outcome [11] | Potency [12] | Potency [13] | Potency [14] | Potency [15] | outcome [16]

CCC1Nc2cc(Cl)c(S(N)(=O)=O)cc2S(=O)(=O)N1 (stereo not drawn)
inactive: Potency [17] | outcome [1] | Potency [2] | Potency [3] | Potency [6] | outcome [7] | Potency [8] | outcome [18] | outcome [10] | outcome [11] | Potency [12] | Potency [19] | Potency [14] | Potency [15] | outcome [16]

C=CCOc1cc(Cl)ccc1C(=O)NCCN(CC)CC
inactive: Potency [17] | outcome [1] | Potency [2] | Potency [3] | Potency [6] | outcome [7] | Potency [8] | outcome [18] | outcome [20] | outcome [11] | Potency [12] | Potency [19] | Potency [13] | Potency [14] | Potency [15] | outcome [16]

O=C(O)Cc1cccc(-c2cc(CCCCCCc3ccc(O[C@H]4O[C@H](CO)[C@@H](O)[C@H](O)[C@@H]4O)c(-c4cccc(CC(=O)O)c4)c3)ccc2O[C@H]2O[C@H](CO)[C@@H](O)[C@H](O)[C@@H]2O)c1
inactive: activity change, negative = inhibition [17] 0.203% [at 0.349 µM] | activity change, negative = cytotoxicity [1] -0.936% [at 0.349 µM] | viability change, negative = cytotoxic [2] 1.74% [at 0.349 µM] | viability change, negative = cytotoxic [3] 3.56% [at 0.349 µM] | activity change, negative = cytotoxicity [8] 1.29% [at 0.35 µM] | activity change, negative = cytotoxicity [18] 7.37% [at 0.349 µM] | activity change, negative = cytotoxicity [20] 7.67% [at 0.349 µM] | activity change, negative = inhibition [11] -1.92% [at 0.349 µM] | activity change, negative = cytotoxicity [12] 4.6% [at 0.349 µM] | activation [19] 1.15% [at 0.349 µM] | activity change, negative = inhibition [13] 0.629% [at 0.348 µM] | activity change, negative = cytotoxicity [14] 8.15% [at 0.348 µM]

Cc1cccc(NC(=S)N(C)C)c1
inactive: Potency [17] | outcome [1] | Potency [2] | Potency [3] | Potency [5] | Potency [6] | Potency [8] | outcome [18] | outcome [10] | outcome [11] | Potency [12] | Potency [15] | outcome [16]
active: Potency [14] 30.6 µM
